Measurements published in PubChem BioAssay (NCATS).
Records with an inconclusive call do not appear. Unmarked numbers belong to inactive results. The source made the active and inactive calls. Calls follow the shape of the dose curve; as a rule, active = well fitted inhibition curve with a large enough effect; inconclusive = small, poorly fitted or top-dose-only effect; inactive = no such curve, though single readings can be large or run the other way.

Assay: Primary qHTS for inhibitors of nuclear receptor binding SET domain protein 2 (NSD2) in an RCH-ACV wild type WT cells (2C) (AID 1645877); also: nearly all actives have a fitted effect of over 70% in size
Settings: RCH-ACV (leukaemia line) NSD2 WT (2C) viability, CellTiter-Glo, 72 h; series mostly up to 44.9 µM; activity change, negative = cell killing: at the top concentration
% is scaled to controls: 0 for no effect and ±100 for the full control effect; potency is read from the fitted curve at half-maximal effect.

SMILES	Potency	activity change, negative = cell killing	outcome
CC1=C(/C=C/C(C)=C/C=C/C(C)=C/C=C/C=C(C)/C=C/C=C(C)/C=C/C2=C(C)CCCC2(C)C)C(C)(C)CCC1	18.6 µM (active)		
CC(C)=CCCC1(C)Oc2cc3c(c4c2C2C(O4)C(C)(O)CCC21)CN(C(CCC(=O)O)C(=O)O)C3=O (stereo not drawn)		-9.47% [at 17.3 µM]	
NCCOCCOCCNC(=O)Cc1ccc(Nc2nc(NCc3ccc(F)cc3)nc(NCC3CCCCC3)n2)cc1	16.3 µM (active)		
C=CC1(C)C=C2C(O)CC3C(C)(C(=O)O)CCCC3(C)C2CC1 (stereo not drawn)			inactive
C=C1CC2(C(=O)O)CC1CCC2C1(C)CCCC2(C)C(=O)OC(O)C21 (stereo not drawn)			inactive
CC1(C)NC2N(C1=O)c1ccccc1C2(O)CC(C(=O)O)n1cnc2ccccc2c1=O (stereo not drawn)		0.163% [at 17.3 µM]	
CC(C)C(=O)OCC(=O)[C@@]12O[C@H](C3CCCCC3)O[C@@H]1C[C@H]1[C@@H]3CCC4=CC(=O)C=C[C@]4(C)[C@H]3[C@@H](O)C[C@@]12C	0.0209 µM (active)		
OC[C@H]1O[C@@H](Oc2ccc3c(c2)OC[C@H]2c4cc5c(cc4O[C@@H]32)OCO5)[C@H](O)[C@@H](O)[C@@H]1O	7.96 µM (active)		
COc1ccc2c(c1)O[C@H](O[C@@H]1O[C@H](CO)[C@@H](O)[C@H](O)[C@H]1O)C(=O)N2			inactive
CC1=CCC2C(C)(CO)CCCC2(CO)C1CO (stereo not drawn)		-12.5%	
CCCOc1ccn2c(C(C)=O)cc(-c3ccccc3S(C)(=O)=O)c2c1	18.6 µM (active)		
COc1cc(C2OCC3C(c4ccc(OC5OC(CO)C(O)C(O)C5O)c(OC)c4)OCC23)ccc1O (stereo not drawn)		-32.2% [at 17.3 µM]	
O=C(NN1CCCCC1)c1nn(-c2ccc(Cl)cc2Cl)c(-c2ccc(C#Cc3ccc(C(F)(F)F)cc3)s2)c1CNS(=O)(=O)N1CCCC1		0.628%	
